Hit rate of the full screen: of about 410,000 compounds, about 6,400 (1.6%) were called active. About 20% were inconclusive and are not listed. The full list was thinned out, with actives kept by preference. Unmarked numbers belong to inactive results. The call rests on the fitted dose curve; in most records, active means well fitted inhibition curve with a large enough effect; inconclusive means small, poorly fitted or top-dose-only effect; inactive means no such curve, though single readings can be large or run the other way.
target: Glucagon-like peptide 1 receptor (Homo sapiens) (UniProt P43220); assay: qHTS of GLP-1 Receptor Inverse Agonists (Inhibition Mode); conditions: HEK293 GLP-1R CRE-luciferase, luminescence, 24 h, GLP-1R form is constitutively active; series mostly up to 38.3 µM; activity change, negative = inhibition: at the top concentration; further: nearly all actives have a fitted effect of over 55% in size
Sequence (P43220 whole entry, looked up): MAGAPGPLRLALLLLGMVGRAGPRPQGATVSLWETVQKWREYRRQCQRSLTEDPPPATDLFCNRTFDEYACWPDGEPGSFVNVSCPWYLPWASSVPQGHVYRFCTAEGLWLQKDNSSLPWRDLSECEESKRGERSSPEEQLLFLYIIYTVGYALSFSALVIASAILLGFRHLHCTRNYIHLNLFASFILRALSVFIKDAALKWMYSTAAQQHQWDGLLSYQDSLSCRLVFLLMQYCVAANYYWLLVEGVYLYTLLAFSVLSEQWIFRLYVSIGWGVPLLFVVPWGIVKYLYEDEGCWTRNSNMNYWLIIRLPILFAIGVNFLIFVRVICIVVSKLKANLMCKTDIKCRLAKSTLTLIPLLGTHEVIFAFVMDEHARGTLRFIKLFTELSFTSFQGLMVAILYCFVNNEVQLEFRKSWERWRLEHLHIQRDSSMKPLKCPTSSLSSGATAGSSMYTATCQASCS
Method in brief: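 qHTS in 1536-well format: reporter HEK293 cells expressing constitutive GLP-1R activity in DMEM + 10% Nu serum, 24 hr with compounds at 37 deg C, luminescence read after 12 min with detection reagent.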
On the % scale 0 is the no-effect control and ±100 the full control effect; potency means the concentration at half of the fitted maximal effect.

SMILES | activity change, negative = inhibition | Potency
COc1ccccc1-c1n[nH]nc1C1=CC(=O)CC(C)(C)C1 | -11.7% | 
O=C(OCCN1CCOCC1)C1(c2ccccc2)CCCCC1 | -20% | 
Cc1ccc(NC(=O)COC(=O)CN2CCSC2=O)cc1F | 4.88% | 
Cc1ccccc1-c1ccc2c(c1)O[C@@H](CN(C)Cc1ccc(C(=O)O)cc1)[C@@H](C)CN([C@H](C)CO)S2(=O)=O | -5.91% | 
O=C(C1CCCN(S(=O)(=O)c2ccc([N+](=O)[O-])cc2)C1)N1CCCCC1 (stereo not given) | 5.83% | 
COc1ccc([C@H]2C[C@@H](n3cc(COC(=O)c4ccccc4)nn3)[C@H](O)CN2C(=O)c2cccs2)cc1 | -28.9% | 
O=C(OCc1cc(=O)n2ccsc2n1)C1(c2ccc(Cl)cc2)CC1 | 38.1% | 
CC(C)Oc1c(Br)cc(Br)cc1/C=N/NC(N)=S |  | 2.51 µM (active)
O=c1c2cc(Br)ccc2nc(-c2cccc(Cl)c2)n1O | -27.4% | 
CN1OC[C@@H]2CN(C(=O)c3ccc(-c4ccccc4)cc3)[C@H](c3ccc(-c4cccc(F)c4)cc3)C[C@@H]21 | -7.58% | 
CCOC(=O)N(C)c1c(CC)nc2c(OCc3ccccc3C(=O)OC)cccn12 | 13.9% | 
CC1(C)CC(=O)C=C(c2ccc(COC(=O)c3cc(F)cc(F)c3)cc2)C1=O | -15.2% | 
COc1ccc(-c2c(C#N)cnc(C)c2C)c(O)c1OC | -2.78% | 
CCc1nc2ccc(C(=O)N3CCC(O)(Cc4ccccc4)CC3)cn2c1N(C)C(=O)Cc1ccccc1 | -20% | 
Cc1c(NC(=O)CSc2nnnn2-c2ccc(C(=O)O)cc2)c(=O)n(-c2ccccc2)n1C | 39% | 
Fc1ccccc1COc1cccc2cccnc12 | -24% | 
C[C@H](CO)N1C[C@H](C)[C@@H](CN(C)S(=O)(=O)c2ccc(Oc3ccccc3)cc2)OCc2cn(nn2)CCCC1=O | 30.7% | 
CCC(C)Sc1nc2c(c(=O)[nH]c(=O)n2C)n1CC(O)COc1cccc2ccccc12 (stereo not given) | 7.64% | 
CCN(CC)CCCNC(=O)c1c(O)c2cc(F)cc3c2n(c1=O)C(C)CC3 (stereo not given) |  | 7.94 µM (active)
COc1ccc(-c2ccc(CN3C(CC(C)C)C(=O)N(Cc4cn(CC5CCCCC5)nn4)CCS3(=O)=O)cc2)cc1 (stereo not given) |  | 10 µM (active)
COc1ccc(S(=O)(=O)N2CCC(C(=O)NCCC(=O)NCCc3cccc(F)c3)CC2)cc1 | 3.25% | 
CCN1CC(CN(C)Cc2nc(-c3ccc(Cl)cc3)no2)CC1=O (stereo not given) | -4.38% | 
O=c1[nH]cnc2c1c(-c1ccccc1)cn2-c1ccc(F)cc1 | -46.3% | 
CCOc1cc(/C=N/NC(=O)c2c(C)nc3ccc(Cl)cn23)ccc1O | 1.83% | 
CCOC(=O)CSc1nc(N2CCOCC2)c2c(c1C#N)CC(C(C)C)OC2 (stereo not given) |  | 2.24 µM (active)

SMILES | activity change, negative = inhibition | Potency
CC1CCc2noc(NC(=O)c3ccc([N+](=O)[O-])cc3)c2C1 (stereo not given) | -25.2% | 
CCN1C(=O)[C@H]2[C@@H](c3ccc(C(F)(F)F)cc3)N[C@]3(CCCN(Cc4ccc(Br)cc4)C3=O)[C@H]2C1=O |  | 12.6 µM (active)
CCN(CC)S(=O)(=O)c1ccc(-c2cn3ccc(C)cc3n2)cc1 | 15.4% | 
COc1cc(OC)c(C(=O)N2CCCC2)cc1OC | 9.35% | 
O=C(NC1CCCC1)C1c2ccccc2OCC(=O)N1Cc1ccccc1 (stereo not given) | 1.36% | 
O=C(Nc1ccc(F)cc1)C(CCc1ccccc1)N1CCN(CC(=O)N2CCCC2)CC1 (stereo not given) | 15.1% | 
COc1ccccc1Nc1c2c(nc3ccc(NC(=O)/C=C/c4cc(OC)c(OC)c(OC)c4)cc13)CCCC2 |  | 3.55 µM (active)
C[C@H](CO)N1C[C@H](C)[C@@H](CN(C)S(=O)(=O)c2ccc(F)cc2)OCc2cnnn2CCCC1=O | -1.3% | 
Cc1ccc(N(Cc2ccc(C(=O)Nc3ccccc3C(=O)NCc3ccco3)cc2)S(C)(=O)=O)cc1C | -2.72% | 
COc1ccc(C(CNC(=O)COc2ccccc2OC)N2CCCCC2)cc1 (stereo not given) | -9.18% | 
Cc1cccc(NC(=O)c2cccc(S(=O)(=O)N3CCCC3)c2)n1 | -2.27% | 
CCOc1ccc(S(=O)(=O)Nc2ccc(C(=O)NCCCN3CCCC3=O)cc2)cc1 | 8.39% | 
CCN(CC)C(=O)C1=C(C)N(Cc2ccc(F)cc2)C(=O)C(CC(=O)NC2CCCC2)C1 (stereo not given) | 1.9% | 
Cc1ccc(/C=C2\SC(=S)N(CCC(=O)Nc3ccc(O)cc3)C2=O)cc1 | -7.25% | 
COc1cc(Cl)c(C)cc1NC(=O)CSc1nnc(-c2ccco2)n1CC(C)C | -3.81% | 
CS(=O)(=O)c1cccc(-c2ccc3nncn3c2)c1 | 18.5% | 
Cc1ccc(C(=O)Nc2c(-c3ccccc3)[nH][nH]c2=O)cc1 | 8.15% | 
CCCn1c(=N)c(C(=O)NCc2ccccc2)cc2c(=O)n3cccc(C)c3nc21 | 2.15% | 
CC1CCC2(CC1)N=C(c1ccccc1)C(=O)N2CC(=O)Nc1ccc(F)c(Cl)c1 (stereo not given) |  | 10 µM (active)
COc1ccc(CN(C)C(=S)Nc2ccc(Cl)cc2Cl)cc1 |  | 7.08 µM (active)
CN(C(=O)CC(NC(=O)c1ccccc1)(c1ccccc1)c1ccccc1)c1ccccc1 |  | 12.6 µM (active)
Nc1ncnc2c1ncn2[C@@H]1O[C@H](C(=O)NCC(F)(F)F)[C@@H](O)[C@H]1O | 25.4% | 
COc1ccc(CNC(=O)COC(=O)c2c(C)nn(-c3ccccc3)c2C)cc1OC | -0.123% | 
CCC(=O)N1CCCC1(C)C(=O)Nc1ccc2c(c1)CCN2C(C)=O (stereo not given) | 20.5% | 
COc1ccc(NC(=O)c2c(C)oc3c2CCCC3)cc1 | 0% | 

SMILES | activity change, negative = inhibition | Potency
CCc1cccc(C)c1NS(=O)(=O)c1ccc(-c2cc(C)no2)s1 | -48% | 
O=C(NCc1ccncc1)NC12CC3CC(CC(C3)C1)C2 | -8.91% | 
CCc1nc2ccc(C(=O)N(C)CCN(C)C)cn2c1N(CC)CCOC | 21.2% | 
Cc1ccc(NS(=O)(=O)c2ccc(C)c(NC(=O)COc3ccc4ccccc4c3)c2)c(C)c1 |  | 5.01 µM (active)
CN(C)CCN1CCN(c2cc(-c3cccc(Cl)c3)nc3ccnn23)CC1 | -14.7% | 
COc1ccc(C(=O)N2CCCCC2c2cc(C(=O)Nc3ccccc3)no2)cc1 (stereo not given) |  | 10 µM (active)
COc1ccccc1N(C)S(=O)(=O)c1ccc(C(=O)NC2CCCCCC2)cc1 |  | 10 µM (active)
O=C(Nc1cc(C(F)(F)F)ccc1Cl)c1nc2ccccc2nc1N1CCCCC1 | 0.167% | 
COc1ccc(C(CNC(=O)COc2ccc([N+](=O)[O-])cc2)N2CCCCC2)cc1 (stereo not given) | -38.2% | 
CC1=NN(C(=O)c2ccc(Br)cc2)C(O)(c2ccccc2)C1 (stereo not given) |  | 1.12 µM (active)
Cc1ccc(F)c(S(=O)(=O)NC(=O)C2(C)CCN2C(=O)CCc2cccs2)c1 (stereo not given) | -4.2% | 
CCc1ccccc1OCC(=O)Nc1nnc(C2CC2)s1 | 10.4% | 
O=C(CSc1ccc(Cl)cc1)NC1CC1 | 2.92% | 
CNc1cc(-c2c(OC)cccc2OC)ncn1 | 12.1% | 
CSc1ccc(CCNC(=O)CS(=O)(=O)Cc2nc(-c3ccccc3F)oc2C)cc1 | 9.93% | 
Cc1cccc(C(=O)OCC(=O)Nc2sccc2C(N)=O)c1C | -14.6% | 
CCCCCCN1C[C@@H](O)[C@H](n2cc(COC(=O)c3ccccc3)nn2)C[C@@H]1c1ccc(Cl)cc1 | -10.5% | 
COc1cc2c(cc1OC)C(Nc1ccc(S(N)(=O)=O)cc1)=NC(C)(C)C2 | 120% | 
CCCNC(=O)C1(C)CCN1C(=O)Cc1ccc(-c2ccccc2)cc1 (stereo not given) | -12.2% | 
Cc1cc(Cl)ccc1NC(=O)Cc1ccc(NC(=O)N2CCCCc3ccccc32)cc1 | 1.66% | 
Cc1ccc2c(c1)N(C(=O)Nc1ccc(Br)cc1F)CCO2 | 3.59% | 
CCCC(=O)N1CCC1(C)C(=O)NS(=O)(=O)c1ccc(Cl)cc1 (stereo not given) | 4.5% | 
Nc1nc2cc(Cl)ccc2n1N | -52.9% | 
CCCCN1C(=O)C(CC(=O)NCc2cccs2)CC(C(=O)N2CCCCCC2)=C1C (stereo not given) | 32.5% | 
CN(C)CCCN(C(=O)c1ccc(S(=O)(=O)N2CCCCCC2)cc1)c1nc2ccc(Br)cc2s1 |  | 3.55 µM (active)

SMILES | activity change, negative = inhibition | Potency
CC1CN(C(=O)c2cccc(NS(=O)(=O)c3ccc(Br)cc3)c2)CC(C)O1 (stereo not given) | -2.73% | 
S=C(NCc1ccc(Cl)cc1)NC12CC3CC(CC(C3)C1)C2 |  | 8.91 µM (active)
C[C@@H]1CN([C@@H](C)CO)C(=O)c2c(c3ccccc3n2C)-c2ccccc2CO[C@H]1CN(C)C(=O)C1CC1 | -23% | 
N#CC1(Nc2ccc3c4c(cccc24)CC3)CCCCC1 | -13.8% | 
Cc1nc(N2CCN(c3ccccn3)CC2)c2c(C)c(C(=O)Nc3ccc(F)cc3)sc2n1 | 17.5% | 
CCc1cccc(NC(=S)N(CCN(C)C)C2CCN(C(C)C)CC2)c1 |  | 5.01 µM (active)
CCOC(=O)[C@]12CCC=C1N(CCC1=CCCCC1)C(=O)[C@H](CC(=O)NCc1ccc(C)o1)C2 | 14% | 
Cc1c(C(=O)NCc2ccc(C#N)cc2)sc(=O)n1Cc1ccc(C(=O)N(C)C)cc1 | 10.9% | 
CCc1c(C)nc2c(-c3ccccc3)c(C)nn2c1Nc1ccc(NC(C)=O)cc1 |  | 10 µM (active)
O=C(C=CC(=O)Nc1ccc(F)cc1F)Nc1ccc(F)cc1F | 16.9% | 
Cc1ccc(OCCOc2cccc(/C=N/NC(N)=O)c2)cc1 | 58.1% | 
COc1ncnc2c1ncn2CCCNCCN1CCOCC1 | 6.67% | 
COc1cc2c(=O)n(C)c3ccccc3c2cc1OC | 39.7% | 
CCCCN1CC(N2CCN(Cc3cccc(C)c3)CC2)CS1(=O)=O (stereo not given) | -22.9% | 
COc1ccc(Cl)cc1NC(=O)CN(C)C(=O)c1cc2ccccc2cc1OC |  | 10 µM (active)
CC(C)(C)c1ccc(C(=O)NNC(=O)Cc2ccccc2)cc1 | -24.5% | 
C=CCn1c2c(c3ccccc31)CCC2 | -1.11% | 
C#CC(C)(CC)NC(=O)Cn1nnc(-c2ccc(OCc3c(F)cccc3Cl)cc2)n1 (stereo not given) |  | 3.16 µM (active)
CC1=C(C(=O)N(C)C)CC(CC(=O)NCCN2CCOCC2)C(=O)N1Cc1ccccc1 (stereo not given) | 15.2% | 
O=C(NCc1ccc(F)cc1F)[C@@H]1CCCN1C(=O)[C@@H]1CCCN1C(=O)c1cccc(Cl)c1 | 23.8% | 
COc1ccc(C2CC(c3cccc(OC)c3)=NN2c2ccc(S(N)(=O)=O)cc2)cc1 (stereo not given) | 27.5% | 
CCCNC(=O)C1(C)CCCN(C(=O)c2oc3ccccc3c2C)C1 (stereo not given) | 17.5% | 
OCC1OC(n2cnc3c(N4CCCC4)ncnc32)C(O)C1O (stereo not given) | 3.56% | 
O=C(NNc1ccccc1Cl)C(O)(c1cccc(C(F)(F)F)c1)c1cccc(C(F)(F)F)c1 |  | 3.98 µM (active)
CCCc1c(C)nc2scc(-c3ccc(Cl)cc3)n2c1=O | -2.09% | 

Source: PubChem BioAssay AID624417 (National Center for Advancing Translational Sciences (NCATS), 2012)
